High-throughput results as filed in PubChem.
CDC25B-CDK2 inh: human CDC25B-CDK2/CyclinA binding inhibition; P30305+P24941; HTRF CDC25B-CDK2/CyclinA binding, anti-His/anti-Flag; stronger effect = higher value; z-score (no concentration beside the values); actives 0.72% (n = 94,000); AID 1259370; in the data active means z-score above about 3.2
HIV TAR-Tat: HIV-1 TAR-Tat binding disruption | HIV-1 TAR RNA, Tat peptide displacement FRET; stronger effect = higher value | z-score (test concentration not listed) | actives 0.6% (n = 100,000); active means z-score of 3 or more in at least 2 runs
* marks the source's active call; other numbers are inactive results; . = no result shown. The list is not random: actives were taken first. Their share in the collection is about 0.86%.

SMILES	CDC25B-CDK2 inh	HIV TAR-Tat
O=c1[nH]c2ccc(NCc3ccc(-c4ccc(Cl)cc4)o3)cc2[nH]1	10.3*	-3.11
CCCCCCCCCCCCCCCCCCN=C(C)N	4.5*	.
Cc1cccc(Nc2nn3c(=O)c4cc5c(cc4nc3s2)OCO5)c1	.	13.1*
COc1cccc(C2NC(=O)c3c(sc4c3CCN(C)C4)N2)c1OC (configuration not stated)	-0.33	-1.8
COc1ccc(N2CSC3=C(C#N)C(c4ccc(OC)cc4OC)CC(=O)N3C2)cc1 (configuration not stated)	3.39*	-1.25
CCCSc1nc2c(c(=O)[nH]1)C(c1ccc(O)c(O)c1)CC(=O)N2 (configuration not stated)	7.82*	8.46*
Cc1cccc(N2CCN(CCCNc3nn4nnnc4c4ccccc34)CC2C)c1 (configuration not stated)	-1.83	1.89
COc1cc(-c2oc3cc(O)cc(O)c3c(=O)c2O[C@@H]2O[C@H](CO)[C@@H](O)[C@H](O)[C@H]2O)ccc1O	.	0.39
O=C(Nc1cccc2nsnc12)c1nc(-n2cnnc2)ccc1Br	.	2.48
O=C1CC(c2ccccc2F)C2=C(CC(c3ccccc3Cl)CC2=O)N1 (configuration not stated)	-1.38	1.35
Cn1c(CN2CCNCC2)nc2cc(C(=O)N3CCCC3)ccc21	.	0.54
Cc1cc2nc(CSc3ccccc3N)c(=O)[nH]c2cc1C	.	-0.63
O=C(CCc1nc2sc3c(c2c(=O)[nH]1)CCCCC3)N1CCN(Cc2ccc3c(c2)OCO3)CC1	.	10.5*
CN(C)CCNc1cc(N(C)C)c2noc3c2c1C(=O)c1ccccc1-3	-3.56	-1.14
C=C1c2cccc(O)c2C(O)=C2C(=O)[C@]3(O)C(O)=C(C(N)=O)C(=O)[C@@H](N(C)C)[C@@H]3[C@@H](O)[C@H]12	.	15.9*
O=C(O)c1ccccc1-c1c2ccc3cc(O)ccc3c2oc2c1ccc1cc(=O)ccc12	-0.05	25*
O=c1[nH][nH]c2cccc(F)c12	-0.49	.
Brc1ccc(OCc2nn3cnnc3s2)cc1	-0.85	-0.7
CCCn1nc(-n2cnnc2)c(NS(=O)(=O)c2ccc(CC(C)C)cc2)c1C	2.03	0.45
COc1ccc(/C=C/c2nc(C#N)c(N3CCN(C(=O)c4ccco4)CC3)o2)cc1OC	0.75	0.23
O=C(Nc1ccc(O)c(-c2nc3ccccc3o2)c1)c1ccc(-c2ccccc2)cc1	-2.5	.
O=c1nc2c(-c3ccccc3Cl)n[nH]n2c2ccccc12	-0.87	16.8
COc1ccc(S(=O)(=O)C(CNC(=O)C2CCCC2)c2cccs2)cc1 (configuration not stated)	.	0.04
C=C(C)CC(NC(C)c1ccccc1)c1ccco1 (configuration not stated)	-0.1	-0.33
N[C@@H](Cc1cnc[nH]1)C(=O)O	-0.77	.
SMILES	CDC25B-CDK2 inh	HIV TAR-Tat
Cc1c2c(=O)n(-c3ccccc3)[nH]c2cc(=O)n1Cc1ccco1	4.33	9.62*
Cc1ccc(-c2nc(C3CCCCC3)no2)cc1	-1.14	1.5
Cc1ccc(N2C(=O)N(c3ccc(F)cc3)C3CS(=O)(=O)CC32)cc1Cl (configuration not stated)	-1.92	0.2
Cc1ccc2c(=O)c(C(=O)c3ccc(F)cc3)c[nH]c2n1	.	-1.97
CCC(CC)c1nn2cc(-c3ccc(Cl)cc3)nc2s1	0.5	1.07
COc1ccc(-c2coc3cc(O)ccc3c2=O)c(O)c1O	.	22.7*
COC(CNC(=O)C(=O)Nc1ccccc1Oc1ccc(Cl)cc1Cl)OC	-0.35	.
COc1ccc2ccccc2c1C1CC(=O)N2CN(c3ccccc3)CSC2=C1C#N (configuration not stated)	4.82*	-1.12
CCCCN1C(=O)C(O)(CC(=O)c2ccccc2)c2ccccc21 (configuration not stated)	11.8*	-1.56
Cc1cc(C)c(NC(=O)CSc2nc(=O)[nH]nc2C)c(C)c1	-1.9	0.6
Cc1nc2ccccc2c2c1C(=O)N(c1ccc(C(=O)OC(C)C)cc1)C2=O	0.35	1.48
CC(C)OC(=O)Cn1c2ccc(Cl)cc2c2nc3ccccc3nc21	-1.39	2.63
Cn1cc(S(=O)(=O)c2ccccc2)c(=O)c2cc(Cl)ccc21	-2.02	2.42
COc1ccc(NC(=O)C(C)Sc2nnc(Cc3c(C)nc4ccccn4c3=O)n2C)cc1 (configuration not stated)	16*	-0.14
O=C(O)c1cc(-c2cn[nH]c2-c2ccccc2)nc2ccc3ccccc3c12	21.9*	.
CCN1C(=O)C2(c3ccccc31)C(C(=O)Nc1cccc(SC)c1)CC1CSCN12 (configuration not stated)	.	20*
Cc1nonc1NC(=O)N1CCOCC1	-1.39	1.34
CCOCCCNc1cc(N2CCN(c3ccccc3)CC2)c2noc3c2c1C(=O)c1ccccc1-3	-1.47	1.62
CC(C)n1c(C2CC(=O)N(c3ccc(F)cc3)C2)nc2ccccc21 (configuration not stated)	-0.79	-0.4
CC1CC(C)CN(C(=O)c2ccc(N3CCCC3=O)cc2)C1 (configuration not stated)	-1.72	.
COc1ccc(CN2N=NC3C(=O)N(c4ccc(OC)c(Cl)c4)C(=O)C32)cc1 (configuration not stated)	-0.64	0.45
CCC1CCCCN1C(=O)CCS(=O)(=O)c1cc(Br)cc2c1N(C(=O)C1CC1)CC2 (configuration not stated)	-0.17	1.26
O=S(=O)(c1ccc2c(c1)CCCC2)N1CCCC(c2nc(-c3ccc4c(c3)OCO4)no2)C1 (configuration not stated)	.	1.87
Cc1ccc(N2C(=O)c3ccccc3C2Nc2cccnc2)nc1 (configuration not stated)	11.7*	-0.5
CC1=C(c2ccccc2)S(=O)(=O)N=C1N1CCN(c2cccc(C)c2C)CC1	-10.8	0.33
SMILES	CDC25B-CDK2 inh	HIV TAR-Tat
O=C(NCc1ccccc1)c1sc(=S)n2c1[nH]c(=O)c1ccccc12	.	8.36*
Nc1cc(S(=O)(=O)O)c(N)c2c1C(=O)c1ccccc1C2=O	-2.42	.
Clc1cccc(-c2ccc(-c3nn4c(-c5ccco5)nnc4s3)o2)c1	-0.52	17.4*
CCCNC(=O)c1cc([N+](=O)[O-])cc2c1-c1ccc([N+](=O)[O-])cc1C2=O	15.7*	.
CC(C)OC(=O)C(C(=O)C(F)(F)F)c1cc(NS(=O)(=O)c2ccccc2)c2ccccc2c1O (configuration not stated)	-0.59	.
C=CCOc1ccc(CNc2ccc3[nH]c(=O)[nH]c3c2)cc1OC	1.18	-0.17
O=C(O)c1cc(O)ccc1O	.	3.19
COc1cc(C2CC(=O)N3CN(Cc4ccccc4)CSC3=C2C#N)cc(Br)c1O (configuration not stated)	3.48*	0.52
COc1cccc(/C=C2\C(=O)c3ccccc3OC2c2ccccc2)c1 (configuration not stated)	-0.03	.
COc1ccc(C2C3=C(Nc4nc(N)[nH]c(=O)c42)c2ccccc2C3=O)cc1 (configuration not stated)	13.8*	3.7*
COc1ccc(-c2c(N)n[nH]c2C)cc1OC	-2.18	0.76
O=c1c2cc3c(cc2nc2sc(Nc4cccc(Cl)c4)nn12)OCO3	-0.16	0.98
O=C(NCC1CCCO1)c1cccc(N2C(=O)c3ccc([N+](=O)[O-])cc3C2=O)c1 (configuration not stated)	3.46*	.
CCOCCCNc1ncc2c(n1)CC(c1ccco1)CC2=O (configuration not stated)	-0.75	.
